Activation data for 86 compounds are collected here from PubChem BioAssay AID652017 (The Scripps Research Institute Molecular Screening Center, 2013).

SMILES strings stand for the structures. Several values for one entry are separate records, joined by “and”; a condition that tells them apart may be missing. Equal entries are not always repeated. Screen size: about 370,000 compounds; about 3,800 (1%) were called active. Rule as the data show it: active = activation above about 7.8%; inactive = the rest. The list comes from a sample in which actives are over-represented; it also holds similar structures and randomly drawn compounds.

This test can be described thus: SMARCA2 (BRM) function activators, primary screen, cell-based, luminescence, high throughput (AID 652017).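 Also: 0% = vehicle wells and 100% = reference activator wells.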 Particulars: MG213 cells, MMTV-luciferase reporter, dexamethasone, overnight; at 9.1 µM; hits give high values. On the technique in general: Reporter assays use an easily measured gene product as a stand-in for the process of interest.
Take `CC(NC(=O)c1ccc(Cl)cc1)C(=O)N1CCCCC1` (stereo unspecified): the activation was 0.9% (inactive).
To `O=C(NCCCn1ccnc1)c1cc2c(s1)CCCC2` belongs -1.02% (inactive); to `Cc1cccc(-n2c(O)c(C=Nc3ccccc3N)c(=O)[nH]c2=O)c1`, 9.92% (active); to `O=S(=O)(c1ccc(F)cc1)n1ccc(-c2cnc(-c3ccccc3)s2)n1`, 0.36% (inactive).
With `CC(=O)c1sc(N)nc1C`, the activation was -0.52% (inactive) and -1.75% (inactive).
`CCCCSCCCNC(=O)C1CCC(CNS(=O)(=O)c2ccc(NC(C)=O)cc2)CC1` (stereo unspecified): the activation was -2.92% (inactive).
To `CCCNC(=O)Nc1ccc2c(c1)C(=O)N(C)[C@H]1CC[C@H](CC(=O)NCC3CCCCC3)O[C@@H]1CO2` belongs -2.38% (inactive).
With `Cc1cc2oc3ccc(NCCC4CCCN4C)cc3c(=O)c2cc1C` (stereo unspecified), the activation was 8.67% (active).
To `COc1ccc(CSc2nnc(SCC(=O)Nc3ccccc3C(F)(F)F)s2)cc1` belongs -1.77% (inactive).
As for `Cc1ccccc1OCCC(=O)Nc1c(C)n(C)n(-c2ccccc2)c1=O`, the figure is -3.07% (inactive); as for `CCC(=O)NC(=Nc1nc2ccccc2s1)NC(=O)CC`, 7.9% (active).
For the compound `COc1ccc(Cn2cc(COC(=O)N(C)Cc3ccccc3)nn2)cc1`, the activation is 0.64% (inactive).
On to `COCC(C)n1c(SCC(=O)NC2CCCCC2C)nc2ccccc2c1=O` (stereo unspecified), for which the activation is -2.03% (inactive).
To `CCN(CC)CCNC(=O)Cn1cnc2sc(C)c(S(=O)(=O)N3CCOCC3)c2c1=O` belongs -6.85% (inactive).
To `CCCCN(CC)C(=S)Nc1ccc2nc3n(c(=O)c2c1)CCCCC3` belongs -4.18% (inactive); to `CCOC(=O)Nc1ccc(S(=O)(=O)N(C)C(C)C)cc1`, -0.48% (inactive); to `Cc1ccnc(NC(=O)C2CCN(S(=O)(=O)c3c(C)c(C)cc(C)c3C)CC2)c1`, 9.5% (active).
As for `COc1ccc2ccccc2c1CNc1nnnn1C`, the figure is -2.94% (inactive); as for `Cc1ccc(C(=O)OC2=CC(=O)CC(C)(C)C2)cc1`, 2.66% (inactive).
Regarding `COC(=O)C1CN(CC(C)C)CCS(=O)(=O)N1Cc1ccc(C)cc1` (stereo unspecified), the activation is -1.21% (inactive).
To `Cc1ccc(C(=O)NNC(=O)c2cccs2)cc1` belongs 9.31% (active); to `Cc1ccc(CSc2nnc(SCC(=O)NN=Cc3cc(Br)ccc3F)s2)cc1`, -6.75% (inactive).
As for `Fc1ccc(CNc2nc3ccccc3n3nnnc23)cc1`, the figure is 10.3% (active); as for `COC(=O)C[C@@H]1CC[C@H]2[C@@H](COc3ccc(NS(=O)(=O)CC(F)(F)F)cc3C(=O)N2C)O1`, -3.47% (inactive); as for `CC(C)CNS(=O)(=O)CC1NCCc2ccccc21` (stereo unspecified), -3.17% (inactive).
As for `Cc1ccc(Nc2nc(Cl)c(C=O)s2)cc1`, the figure is 8.44% (active).
In the case of `C=CCN1[C@@H](Cc2ccccc2)COc2cccc(N3CCSCC3)c2S1(=O)=O`, the activation is -1.33% (inactive).
For the compound `COc1ccc(N2CCN(C(=S)Nc3ccc(S(N)(=O)=O)cc3)CC2)cc1`, the activation is -1.43% (inactive).
Take `COc1ccc(CN(C)Cc2nc3cc(OC)c(OC)cc3c(=O)[nH]2)c(OC)c1`: the activation was -2.98% (inactive).
As for `CN(C)CCNC(=O)c1cccc(-c2cnc3c(NC=O)cc(-c4cccc(C(F)(F)F)c4)cn23)c1`, the figure is 21.3% (active); as for `CSc1ccc(/C=C/C(=O)NC23CC4CC(CC(C4)C2)C3)cc1`, 1.32% (inactive); as for `CN(C)CCNC(=O)C(C(=O)c1ccccc1)n1ccccc1=O` (stereo unspecified), 2.29% (inactive).
As for `O=S1(=O)CCC(NC(=S)SCc2ccccc2Br)C1` (stereo unspecified), the figure is -1.67% (inactive); as for `C[C@@H]1COc2cccc(N3CCCC3)c2S(=O)(=O)N1C`, -1.71% (inactive); as for `CCC(CO)Nc1cccc2c1S(=O)(=O)N(Cc1cn(Cc3ccccc3C(F)(F)F)nn1)Cc1ccccc1O2` (stereo unspecified), -1.93% (inactive).
To `Cc1ccc(N/C=C/C(=O)c2ccccc2)cc1C` belongs 14.5% (active); to `CCN(CC)CCOC(=O)c1ccc(NC(=O)CNC(=O)c2ccccc2)cc1`, -3.5% (inactive).
Consider `Cc1ccc(-n2c(SCC(=O)Nc3ccc(S(=O)(=O)Nc4nccs4)cc3)nnc2-c2ccccn2)cc1`, for which the activation was -6.25% (inactive).
Take `Cn1c2ccc(F)cc2c2nnc(NN)nc21`: the activation is 11.8% (active).
As to `COc1ccc(-n2c(SC)nc(O)cc2=O)cc1`, the activation is -1.4% (inactive).
To `Cc1ccc(-n2c(SCC(=O)Nc3cccc4ccccc34)nnc2-c2ccco2)cc1` belongs -1.08% (inactive).
`Cc1cccc(-n2nc3c(c2NC(=O)c2cc4ccccc4o2)CS(=O)(=O)C3)c1`: the activation is -1.69% (inactive).
To `O=C1CC[C@@H](COc2ccc3[nH]cc(-c4ccccc4)c3c2-c2ccccc2)N1` belongs -2.62% (inactive); to `CC1(C)CC(=O)C=C(NCCCNC2CCCCC2)C1`, 10.6% (active).
To `CN(C)C(=O)c1cccc(-c2cnc3c(NC=O)cc(-c4ccc(C(=O)N5CCOCC5)cc4)cn23)c1` belongs 3.31% (inactive); to `O=C(CSc1ncnc2c1nnn2Cc1ccc(F)cc1)NC1CCCC1`, -2.99% (inactive).
As for `COC(=O)[C@]12C[C@H](CC(=O)NCC34CC5CC(CC(C5)C3)C4)C(=O)N(Cc3ccc(Cl)cc3Cl)C1=C[C@H](COCc1ccccc1)O[C@@H]2C`, the figure is -1.25% (inactive).
As for `C[C@H](C(=O)N(C)c1ccccc1)[C@@H](O)c1ccc2ccccc2c1`, the activation is -2.92% (inactive).
As to `COc1cccc(CNC(=O)[C@H]2CCCN2C(=O)[C@H]2CCCN2C(=O)C2CCCCC2)c1`, the activation is -3.87% (inactive).
`C=CCN1C(=O)[C@@H](CC(=O)NCCCOCCCC)[C@]2(C(=O)OCC)CCCCC/C=C/12`: the activation is -1.57% (inactive).
To `Cc1ccc(CN2CCCCC(NC(=O)C3CCCCC3)C2=O)cc1` (stereo unspecified) belongs -2.16% (inactive).
Regarding `COC(=O)c1ccc(/C=N/N2C(C)CCCC2C)cc1` (stereo unspecified), the activation is -1.42% (inactive).
For the compound `CCOC(=O)Cc1cc(=O)[nH]c(/N=C(\N)Nc2ccc(OC)cc2)n1`, the activation was -2.87% (inactive).
To `CCN(CC)C(=O)c1sc2nc(-c3ccccc3)ccc2c1N` belongs 9.84% (active).
In the case of `O=C(CSc1nnc(-c2ccccc2)n1Cc1ccco1)Nc1ccccc1-c1ccccc1`, the activation is -7.03% (inactive).
To `Cc1ccc(-c2nc(CSCC(=O)NC3CCN(Cc4ccccc4)CC3)c(C)o2)cc1` belongs -3.96% (inactive).
As for `Cc1ccc(C(=O)Nc2nc3ccc(Cl)cc3s2)o1`, the activation is 12.3% (active).
On to `CC(C)(C)OC(=O)NCCc1ccccc1/C=C/S(=O)(=O)NCc1ccc(F)cc1`, for which the activation is -3.29% (inactive).
As for `Cc1cccc(CSc2ccc(-c3cccs3)nn2)c1`, the figure is 9.78% (active).
To `CCOC(=O)C(=O)N(Cc1ccccc1)c1ccccc1C(=O)Nc1cc(OC)ccc1OC` belongs -5.19% (inactive); to `COC(=O)[C@]12C[C@H](CC(=O)N3CCN(C(=O)C4CC4)CC3)C(=O)N(CCC3=CCCCC3)C1=C[C@H](C(C)C)O[C@@H]2C1CC1`, 0.49% (inactive).
To `COc1ccc(S(=O)(=O)Nc2ccc3c(c2)C(=O)N([C@H](C)CO)C[C@H](C)[C@@H](CN(C)C)OCCCC[C@H](C)O3)cc1` belongs -4.35% (inactive); to `CCOC(=O)C(C)n1cnc2c(nnn2-c2cccc(OC)c2)c1=O` (stereo unspecified), 9.14% (active).
As for `COCC(C)n1c(SCc2ccc(C(=O)OC)o2)nc2ccccc2c1=O` (stereo unspecified), the activation is 9.35% (active).
Turning to `CN(C)S(=O)(=O)c1cccc(C(=O)N/N=C\c2ccco2)c1`, the activation is -2.36% (inactive).
Consider `CC1CCCCN1C(=S)NCc1ccccc1` (stereo unspecified), for which the activation was 8.25% (active).
As for `Cn1nccc1/C=N\NC(=O)c1ccc(Cl)cc1`, the figure is -0.88% (inactive); as for `Cc1ccc(S(=O)(=O)NCc2nc3ccccc3c(=O)n2N)cc1`, -5.01% (inactive).
As for `O=C(Nc1cccc2c1CCCC2)c1ccc(F)cc1`, the figure is -0.7% (inactive); as for `COc1ccccc1C(=O)NC1CCCCN(C(C)C)C1=O` (stereo unspecified), -0.79% (inactive).
`COC(=O)c1cccc(Cn2ccc3ccc(-c4ccc5ccn(C(=O)C6CCCCC6)c5c4)cc32)c1`: the activation is -0.58% (inactive).
As for `CC(=O)Nc1cc(-c2ccc(N3CCN(C)CC3)cc2)cn2c(-c3ccc(F)cc3)cnc12`, the figure is 12.3% (active); as for `CC(=O)Oc1ccc(-c2cccc(C(=O)N3CCCCC3)c2)cc1`, 1.59% (inactive); as for `Cc1ccc(Nc2ccccc2N)cc1`, 0.3% (inactive).
Turning to `CCCCNC(=O)C[C@H]1C[C@@]2(C(=O)OC)C(=C[C@H](COCc3ccccc3)O[C@@H]2C)N(Cc2ccc(Cl)cc2Cl)C1=O`, the activation was -3.4% (inactive).
To `CCC(C)Sc1nc(C)nc2c1c(=O)n(C)c(=O)n2C` (stereo unspecified) belongs -1.47% (inactive); to `CC(C)CC(=O)Nc1nnc(S(=O)(=O)N(C)c2ccc(Cl)cc2)s1`, 1.27% (inactive).
As for `COc1ccc(-c2cc(NC=O)c3ncc(-c4cccc(C(=O)N(C)C)c4)n3c2)c(OC)c1`, the figure is -4.41% (inactive); as for `Cc1noc(C)c1NC(=O)Nc1cccc2c1O[C@H](CN(C)S(=O)(=O)c1c(C)noc1C)[C@@H](C)CN([C@H](C)CO)C2=O`, 2.13% (inactive).
For `O=C(Cn1ncc2c3ccccc3n(Cc3ccccc3)c2c1=O)NCc1ccccn1`, the activation was -0.48% (inactive).
As for `Cc1ccccc1NC(=O)Cn1nnc(-c2ccccc2F)n1`, the figure is 1.3% (inactive).
Turning to `CCOC(=O)c1ccccc1NC(=O)c1c(N)n(C)c(=O)[nH]c1=O`, the activation was -0.83% (inactive).
To `COc1ccc(N2CCN(CCNS(=O)(=O)c3ccc(C(C)(C)C)cc3)CC2)cc1` belongs 3.29% (inactive).
To `CC(C)n1c(NCc2c[nH]c3ccccc23)nc2ccccc21` belongs -2.21% (inactive); to `CCCCN(C)Cc1c(C)[nH]c2ccc(Cl)cc2c1=O`, -3.5% (inactive); to `CCC(C)(C)c1ccc(Oc2ccc(NC(=O)COC(=O)C3=COCCO3)cc2)cc1`, -10.1% (inactive).
